Here are results for 13 molecules from PubChem BioAssay (NCI).

Some test systems named below: SR leukemia; RPMI-8226 leukemia; OVCAR-8 ovarian; OVCAR-5 ovarian; OVCAR-4 ovarian; SK-OV-3 ovarian; IGROV1 ovarian; OVCAR-3 ovarian; HS 578T breast; NCI/ADR-RES ovarian.
Holding throughout (assay): NCI-60 one-dose screen, 48 h (100 = growth as untreated, 0 = no growth, -100 = all killed)
Holding throughout (settings): 10 µM unless noted

The panel holds about 83,000 compounds, 20% with a hit somewhere; the sample as a whole holds those more often.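 Treatment: one concentration, 48 hours, 96-well format. Scoring: percent growth, with anything below 10 considered active.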 Unmarked numbers belong to inactive results. Active and inactive are the calls of the source.

Consider `O=c1scc(-c2ccc(C(F)(F)F)cc2)s1`, for which the growth in the assay on SR leukemia is 89.9%; with RPMI-8226 leukemia, 97.7%; with OVCAR-8 ovarian, 94.7%; in the assay with OVCAR-5 ovarian it was 95.6%; in the assay on OVCAR-4 ovarian, 76.8%; in the assay on SK-OV-3 ovarian it was 99.3%. In addition, the growth in the assay with IGROV1 ovarian is 72.6%; with OVCAR-3 ovarian, 103%; with HS 578T breast it was 92.1%; with NCI/ADR-RES ovarian it was 102%.
Take `O=C(NCc1ccc(Cl)cc1Cl)C1CCC(=O)N1c1cccs1` (stereo not given): the growth is 91.8% with SR leukemia; 95.5% with RPMI-8226 leukemia; 93.5% in the assay with OVCAR-8 ovarian; 91.2% with OVCAR-5 ovarian; 97.5% in the assay on OVCAR-4 ovarian; 89.6% with SK-OV-3 ovarian. Further, the growth was 92.4% with IGROV1 ovarian, 108% in the assay on OVCAR-3 ovarian, 101% in the assay on HS 578T breast and 83.9% with NCI/ADR-RES ovarian.
Turning to `CN(C)S(=O)(=O)c1cccc(C(=O)Nc2nc(-c3ccc(F)c(F)c3)cs2)c1`, the growth was 41% in the assay on SR leukemia; 63.2% in the assay with RPMI-8226 leukemia; 48.9% in the assay on OVCAR-8 ovarian; 86.1% with OVCAR-5 ovarian; 37.2% with OVCAR-4 ovarian; 108% in the assay with SK-OV-3 ovarian. In addition, the growth was 41.6% with IGROV1 ovarian, 70.8% in the assay on OVCAR-3 ovarian, 107% in the assay on HS 578T breast and 22.5% in the assay with NCI/ADR-RES ovarian.
For `CC(C)(C)[Si](C)(C)OC1[C@@H](CNC(=O)NC(=O)NC(N)=O)O[C@@H](n2cnc3c(NC(=O)Nc4ccccc4)ncnc32)[C@H]1O[Si](C)(C)C(C)(C)C` (stereo not given in full), the growth with SR leukemia is 40.8%; in the assay on RPMI-8226 leukemia it was 69.1%; with OVCAR-8 ovarian it was 23%; in the assay with OVCAR-5 ovarian, 96.1%; in the assay on OVCAR-4 ovarian, 66.7%; in the assay on SK-OV-3 ovarian, 65.4%. For the same molecule, the growth in the assay on IGROV1 ovarian was 78.4%; in the assay on OVCAR-3 ovarian, 68.4%; in the assay with HS 578T breast it was 77.1%; with NCI/ADR-RES ovarian, 85.3%.
On to `CCCCNC(=O)Oc1ccc(/C(=C(/C)Cc2ccc(OC)cc2)c2ccc(OCCN(CC)CC)cc2)cc1`, for which the growth with SR leukemia was 16.7%; in the assay on RPMI-8226 leukemia, 66.3%; in the assay on OVCAR-8 ovarian, 86.9%; with OVCAR-5 ovarian, 82%; in the assay on OVCAR-4 ovarian, 80.3%; with SK-OV-3 ovarian, 97%. For the same molecule, the growth in the assay with IGROV1 ovarian was 93.7%; with OVCAR-3 ovarian it was 82%; in the assay with HS 578T breast, 76.9%; in the assay on NCI/ADR-RES ovarian, 91.1%.
For the molecule `C=CCn1c(C)nc2ccc(Nc3nc(Nc4ccc5nc(C)n(CC=C)c5c4)c4ccccc4n3)cc21`, the growth was -57.2% (active) in the assay with SR leukemia; -43.3% (active) in the assay on RPMI-8226 leukemia; -48.6% (active) with OVCAR-8 ovarian; 25.1% in the assay on OVCAR-5 ovarian; -93.3% (active) in the assay with OVCAR-4 ovarian; -63.7% (active) in the assay on SK-OV-3 ovarian. For the same molecule, the growth in the assay with IGROV1 ovarian was -47.5% (active); in the assay on OVCAR-3 ovarian, -95.4% (active); in the assay with HS 578T breast, -41.4% (active); in the assay with NCI/ADR-RES ovarian, 53.5%.
As to `CC1CN(S(=O)(=O)c2oc(-c3ccc(Cl)cc3)nc2C#N)CC(C)O1` (stereo not given), the growth in the assay on SR leukemia was -12.9% (active); in the assay with RPMI-8226 leukemia, 24.2%; in the assay with OVCAR-8 ovarian, 54.6%; in the assay on OVCAR-5 ovarian, 100%; with OVCAR-4 ovarian it was 92.4%; in the assay with SK-OV-3 ovarian, 99.9%. The growth in the assay on IGROV1 ovarian is 80.5%; in the assay with OVCAR-3 ovarian, 34.4%; in the assay with HS 578T breast it was 98.7%; with NCI/ADR-RES ovarian it was 101%.
For `CCCCn1c(=O)[nH]c(N)c([C@@H]2c3c([nH]c(=O)n(CCCC)c3=O)Oc3ccc4ccccc4c32)c1=O`, the growth in the assay on SR leukemia is 9.35% (active); with RPMI-8226 leukemia, 77.8%; in the assay on OVCAR-8 ovarian, 7.15% (active); in the assay on OVCAR-5 ovarian, 92.3%; with OVCAR-4 ovarian, 86.2%; with SK-OV-3 ovarian, 85%. Also, the growth was 1.79% (active) in the assay with IGROV1 ovarian, -92.1% (active) in the assay with OVCAR-3 ovarian, 103% in the assay with HS 578T breast and 9.83% (active) in the assay with NCI/ADR-RES ovarian.
`CCN(CC)CCCCCNc1cc(OC(=O)c2ccc(Cl)cc2)cc2cccnc12`: the growth was 75.3% in the assay on SR leukemia; 97.7% in the assay on RPMI-8226 leukemia; 88.3% in the assay with OVCAR-8 ovarian; 118% in the assay on OVCAR-5 ovarian; 39.9% in the assay with OVCAR-4 ovarian; 119% in the assay on SK-OV-3 ovarian. Further, the growth is 161% in the assay on IGROV1 ovarian, 78.7% with OVCAR-3 ovarian, 117% with HS 578T breast and 95.1% in the assay on NCI/ADR-RES ovarian.
Consider `CCN(CC)c1ccc(\C=N/N=C(N)/C(N)=N\N=C/c2ccc(N(CC)CC)cc2)cc1`, for which the growth with SR leukemia was 87.6%; in the assay with RPMI-8226 leukemia it was 99%; with OVCAR-8 ovarian, 99%; with OVCAR-5 ovarian, 126%; with OVCAR-4 ovarian, 110%; in the assay with SK-OV-3 ovarian, 102%. For the same molecule, the growth with IGROV1 ovarian is 105%; with OVCAR-3 ovarian, 115%; in the assay with HS 578T breast, 103%; in the assay with NCI/ADR-RES ovarian, 101%.
On to `Nc1nc2ccccc2c2c(=O)c3cccc(Cl)c3sc12`, for which the growth in the assay with SR leukemia is 89%; with RPMI-8226 leukemia, 96.1%; in the assay on OVCAR-8 ovarian, 94%; with OVCAR-5 ovarian it was 75%; in the assay with OVCAR-4 ovarian it was 81.1%; in the assay on SK-OV-3 ovarian, 86.5%. The growth is 73.8% in the assay with IGROV1 ovarian, 115% in the assay with OVCAR-3 ovarian, 101% in the assay on HS 578T breast and 93.1% in the assay on NCI/ADR-RES ovarian.
With `COc1ccc(NC2=C(I)C(=O)c3ncccc3C2=O)cc1`, the growth with SR leukemia is 6.66% (active); in the assay on RPMI-8226 leukemia it was 4.44% (active); in the assay with OVCAR-8 ovarian, 8.5% (active); in the assay with OVCAR-5 ovarian it was -62.8% (active); in the assay with OVCAR-4 ovarian, -88.3% (active); in the assay with SK-OV-3 ovarian, 50%. Moreover, the growth was -43.9% (active) in the assay with IGROV1 ovarian, -10.1% (active) in the assay on OVCAR-3 ovarian, -15.9% (active) in the assay with HS 578T breast and 0.698% (active) in the assay with NCI/ADR-RES ovarian.
With `O=C(Nc1ccc(Oc2cccc(F)c2)c(Cl)c1)c1cccnc1`, the growth with SR leukemia was 23.8%; with RPMI-8226 leukemia, 15.8%; with OVCAR-8 ovarian, 34.6%; in the assay with OVCAR-5 ovarian, 72.6%; in the assay on OVCAR-4 ovarian it was 46.2%; in the assay on SK-OV-3 ovarian, 30%. Moreover, the growth with IGROV1 ovarian is 41.8%; in the assay on OVCAR-3 ovarian, 6.97% (active); with HS 578T breast, 31.3%; with NCI/ADR-RES ovarian it was 13.9%.
